The source of these data is PubChem BioAssay.

Each structure is given as a SMILES string. Where “and” joins values, the source holds several entries; their conditions need not be identical. Equal values may be shown once. Inconclusive results are not listed. For part of these data: Potency and affinity values are given separately. Calls of active or inactive are those of the source.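 Rule for the calls, unless noted: active = compounds killing one labelled cell type while sparing the other, by normalised counts and ratio limits, not self-fluorescent; inactive = the rest.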

A short description of experiment [1]: differential killing of epithelial or mesenchymal cells, primary screen, imaging, PC-3E GFP, TEM4-18 mCherry, co-culture (AID 1345086).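 For all read-outs here: cells exposed to compound for 72 h before imaging.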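 For red/green cell ratio (normalised): normalised mesenchymal count divided by normalised epithelial count so high means epithelial killing.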 To be noted: imaging cell counts, at 1 µM; for red/green cell ratio (normalised): actives lie on both sides, counts scaled to control wells, 1 = unselective.
A short description of experiment [2]: polyglutamine-triggered caspase-3 activation inhibitors, cell-based (AID 1583). To be noted: polyglutamine-induced caspase-3 activation, cell assay; stronger effect = higher value;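 tested at 10 µM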.
The nature of experiment [3]: suppressors of polyQ aggregation in yeast, 75Q-TubU reporter (AID 1593). As to conditions: Yeast 75Q polyglutamine aggregation reporter.
Experiment [4] can be described thus: rescue of polyQ-huntingtin neuronal dysfunction in worms, whole organism, C. elegans mechanosensory neurons, N-terminal huntingtin (AID 1599). As to conditions: touch response, stronger effect = higher value.
The nature of experiment [5]: inhibitors of mitochondrial cytochrome c release, biochemical, purified mitochondria (AID 1603).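 Note: mouse liver mitochondria challenged with calcium chloride; signal normalized to the plate average as 100%.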 To be noted: stronger effect = lower value.
Experiment [6] is described as follows: inhibitors of polyQ protein aggregation (AID 1604). To be noted: polyglutamine-induced protein aggregation inhibition assay; stronger effect = higher value; tested at 2.5 µM.
The nature of experiment [7]: protection against mutant huntingtin cytotoxicity, PC12 cells, LDH release (AID 1610). To be noted: PC12 mutant huntingtin toxicity, final LDH at 4 uM, stronger effect = lower value.
The nature of experiment [8]: enhancers of glutamate uptake in motor neurons, MN-1 cell line (AID 1612).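 Note: tested at 1 µM final; 0% = mean of DMSO vehicle wells on each plate; positive means more glutamate uptake than control and negative means less.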 As to conditions: MN-1 motor neuron cells, stronger effect = higher value.
Experiment [9] is described as follows: reducers of polyQ inclusions in PC12 cells, cell-based, NGF-treated PC12, GFPQ80 (AID 1614).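 Note: lower means fewer inclusions and 0 means no inclusions at all.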 As to conditions: PC12 NGF-treated GFP-polyQ80 inclusion reduction.
Experiment [10] is described as follows: suppressors of polyglutamine aggregation in yeast, 75Q-TubH (AID 1616). To be noted: S. cerevisiae 75Q-TubH polyglutamine aggregation suppression; stronger effect = higher value.
The nature of experiment [11]: circadian clock period modulators, cell-based, LOPAC library, luminescence reporter (AID 2774; call rule not given here;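 note: values are relative to mean of DMSO wells on each plate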). To be noted: circadian reporter cells, at 7 µM, actives lie on both sides.
The test system of experiment [12] is Hepatitis C virus NS3 helicase. As to the kind of experiment: HCV NS3 helicase inhibitors, primary screen, biochemical, fluorescence polarization, LOPAC1280 library (AID 687035; in the data active = inhibition above about 37%). As to conditions: Purified HCV NS3 helicase, Cy5-dT15 ssDNA binding fluorescence polarization; stronger effect = higher value; concentration not given here.
Experiment [13] can be described thus: Cy5 fluorescence quenching or enhancement artefacts, artefact control for HCV NS3 helicase inhibitor project, biochemical, LOPAC1280 (AID 687037; call rule not given here). To be noted: Cy5-DNA-NS3h complex fluorescence interference counterscreen.
In experiment [14] the test system is Aerobactin synthetase IucA (Klebsiella pneumoniae). The experiment can be described thus: IucA aerobactin synthetase inhibitors, biochemical, Tocris library, absorbance (AID 1345561; call rule not given here;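 note: 100% = enzyme without compound and 0% = no enzyme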). To be noted: purified IucA enzyme assay, absorbance (OD) read-out; stronger effect = lower value;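 tested at 8 µM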.
Experiment [15] is described as follows: growth inhibition of DIPG glioma cells, dose response, cell-based, SU-DIPG-XVII, MIPE5.0, CellTiter-Glo, qHTS (AID 1347060; cut-off not given, nearly all actives have AC50 up to about 26 µM). As to conditions: SU-DIPG-XVII viability, CellTiter-Glo ATP luminescence.
The nature of experiment [16]: growth inhibition of DIPG glioma cells, dose response, cell-based, JHH-DIPG-1, MIPE4.0, CellTiter-Glo, qHTS (AID 1347062; cut-off not given, nearly all actives have AC50 up to about 27 µM). As to conditions: JHH-DIPG-1 viability, CellTiter-Glo ATP luminescence.
Experiment [17] can be described thus: growth inhibition of DIPG glioma cells, dose response, cell-based, SU-DIPG-IV, MIPE4.0, CellTiter-Glo, qHTS (AID 1347063; cut-off not given, nearly all actives have AC50 up to about 30 µM;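 note: compound exposure lasted 48 hours before the viability readout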). To be noted: SU-DIPG-IV viability, CellTiter-Glo ATP luminescence.
Experiment [18] is described as follows: viability loss in pontine glioma line – cell-based, SU-DIPG-XXV, MIPE5.0, CellTiter-Glo, qHTS, dose response (AID 1347065; cut-off not given, nearly all actives have AC50 up to about 26 µM;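 note: cells exposed to compound for 48 hours before ATP readout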). To be noted: CellTiter-Glo ATP luminescence.
A short description of experiment [19]: SU-DIPG-VI glioma cell viability, MIPE4.0 library, CellTiter-Glo luminescence, qHTS (AID 1347066; cut-off not given, nearly all actives have AC50 up to about 30 µM;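 note: cells exposed to compound for 48 hours before readout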). As to conditions: CellTiter-Glo ATP luminescence.
Experiment [20] is described as follows: JHH-DIPG-1 glioma cell viability, MIPE5.0 library, CellTiter-Glo luminescence, qHTS (AID 1347067; cut-off not given, nearly all actives have AC50 up to about 26 µM;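 note: cells exposed to compound for 48 hours before readout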). To be noted: JHH-DIPG-1 glioma viability, CellTiter-Glo ATP luminescence.
Experiment [21] in a line: SU-DIPG-XXV glioma cell viability, MIPE5.0 library, qHTS (AID 1347068; cut-off not given, nearly all actives have IC50 up to about 30 µM;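 note: cells exposed to compound for 48 hours before viability readout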).
The nature of experiment [22]: sensitizers of A549 cells to miR-34 induction, primary screen, imaging, A549 dox-inducible miR-34, nuclei and caspase counts (AID 1347080;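 active = compounds whose cell count with miR-34 switched on is under 0.7 times the count with it off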). As to conditions: A549 miR-34 inducible, Hoechst nuclei count, 48 h.
Experiment [23] can be described thus: phospholipid biosynthesis inhibitors in animal cells, primary screen, cell-based, LOPAC library, screen 4 (AID 1347384; call rule not given here). As to conditions: phospholipid biosynthesis inhibition screen, at 10 µM.
Experiment [24] addresses Mitogen-activated protein kinase 7 (Homo sapiens) (UniProt Q13164). The experiment can be described thus: ERK5 transactivation activators in reporter cells, primary screen, cell-based, HTS (AID 1508626;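 active = luciferase signal above three times the same-plate solvent-only control wells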;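 note: luciferase driven by Gal4-ERK5 fusion binding five Gal4 sites before minimal TATA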). To be noted: HeLa Gal4-ERK5 transactivation, 18 h, at 5 µM, stronger effect = higher value.
The nature of experiment [25]: viability rescue of complex I mutant cybrids, primary screen, cell-based, galactose medium, ATP luminescence (AID 1645843;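 active = z-score of at least 1.8 in each of two replicates, scored against plate mean and spread of sample wells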;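 note: positive z means more ATP and so rescue of galactose-driven cybrid death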). As to conditions: complex I mutant cybrid cells, 72 h, stronger effect = higher value.
The mark [26] stands for this setting: measured here: epithelial PC-3E GFP cell survival.
[27] abbreviates: measured here: mesenchymal TEM4-18 mCherry cell survival.

Sequence of Mitogen-activated protein kinase 7 (Homo sapiens) (Q13164 whole entry, looked up, the tested form may be a part): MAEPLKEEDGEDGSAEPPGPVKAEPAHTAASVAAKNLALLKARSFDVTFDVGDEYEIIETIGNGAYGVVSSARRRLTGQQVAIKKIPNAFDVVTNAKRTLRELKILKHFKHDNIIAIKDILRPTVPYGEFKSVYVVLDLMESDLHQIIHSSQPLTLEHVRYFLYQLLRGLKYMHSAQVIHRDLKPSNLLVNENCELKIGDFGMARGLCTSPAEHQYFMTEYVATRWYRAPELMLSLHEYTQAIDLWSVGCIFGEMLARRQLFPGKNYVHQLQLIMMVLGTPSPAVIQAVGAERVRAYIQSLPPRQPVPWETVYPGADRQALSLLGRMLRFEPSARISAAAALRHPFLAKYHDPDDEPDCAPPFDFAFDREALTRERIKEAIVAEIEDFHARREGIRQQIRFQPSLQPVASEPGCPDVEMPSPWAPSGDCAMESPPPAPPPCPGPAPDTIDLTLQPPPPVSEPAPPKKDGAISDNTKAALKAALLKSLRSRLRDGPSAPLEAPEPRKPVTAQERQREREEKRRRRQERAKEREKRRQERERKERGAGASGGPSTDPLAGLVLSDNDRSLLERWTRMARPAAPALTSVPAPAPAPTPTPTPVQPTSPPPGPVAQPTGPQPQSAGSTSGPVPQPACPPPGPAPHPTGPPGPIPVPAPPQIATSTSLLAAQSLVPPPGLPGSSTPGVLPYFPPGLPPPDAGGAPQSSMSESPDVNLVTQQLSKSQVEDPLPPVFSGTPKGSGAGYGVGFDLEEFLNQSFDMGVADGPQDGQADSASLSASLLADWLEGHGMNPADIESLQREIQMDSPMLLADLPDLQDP

Take `CC1CCCC(O)/C=C/C(O)C(=O)c2c(O)cc(O)cc2CC(=O)O1` (configuration not stated): the red/green cell ratio (normalised) in experiment [1] is 1.11 (inactive). Further, the normalised cell number in [1] (setting [26]) stood at 0.89; in [1] (setting [27]) it was 0.99.
For `CC1CC(O)C2C=CC(CC(=O)O1)O2` (configuration not stated), the red/green cell ratio (normalised) in experiment [1] was 0.76 (inactive). The normalised cell number amounted to 0.7 in experiment [1] (setting [26]) and 0.53 in experiment [1] (setting [27]).
For the compound `C[C@H]1C[C@H]2O[C@@H]2/C=C\C=C\C(=O)Cc2c(Cl)c(O)cc(O)c2C(=O)O1`, the red/green cell ratio (normalised) in experiment [1] is 0.97 (inactive). In addition, the normalised cell number in experiment [1] (setting [26]) worked out at 0.89; in [1] (setting [27]), 0.87.
The corresponding values for `CO[C@H]1CC(O[C@@H]2/C(C)=C/C[C@@H]3C[C@@H](C[C@]4(CC[C@H](C)[C@@H](C5CCCCC5)O4)O3)OC(=O)[C@@H]3C=C(C)/C(=N/O)C4OC/C(=C\C=C\[C@@H]2C)[C@]43O)O[C@@H](C)C1O` (some centres not stated) are 1.11 (inactive), 1.23 and 1.36.
As for `CC(CC(=O)N1C(=O)OC[C@@H]1Cc1ccccc1)N1C(=S)OC[C@H]1c1ccccc1` (some centres not stated), the red/green cell ratio (normalised) in [1] is 0.87 (inactive). The normalised cell number in experiment [1] (setting [26]) came out at 1.17; in [1] (setting [27]) it was 1.02.
On to `CC(C)CC1C(=O)OC(C(C)C)C(=O)N(C)C(C(C)C)C(=O)OC(C(C)C)C(=O)N(C)C(C(C)C)C(=O)OC(C(C)C)C(=O)N1C` (configuration not stated), for which the red/green cell ratio (normalised) in experiment [1] is 0.99 (inactive). For the same compound, the normalised cell number in experiment [1] (setting [26]) amounted to 1.17; in experiment [1] (setting [27]) it was 1.15.
On to `COC1=CC[C@@]2(C)[C@@](O)(CC[C@H]3Cc4c([nH]c5ccccc45)[C@@]32C)[C@@]12CC(=O)[C@](O)(C(C)(C)OC(C)=O)O2`, for which the red/green cell ratio (normalised) in experiment [1] was 0.97 (inactive). The figures for the normalised cell number in experiment [1] (setting [26]) and in [1] (setting [27]) were 1.15 and 1.11, respectively.
In the case of `COc1cc([C@@]2(C)[C@@H]3[C@@H](C)CCC[C@@H]3C=C[C@@H]2C)oc(=O)c1C=O`, the red/green cell ratio (normalised) in experiment [1] is 0.92 (inactive). For the same compound, the normalised cell number is 1.06 in experiment [1] (setting [26]) and 0.98 in experiment [1] (setting [27]).
On to `CO/N=C1/C[C@]2(C[C@@H]3C[C@@H](C/C=C(\C)C[C@@H](C)/C=C/C=C4\COC5[C@H](O)C(C)=C[C@@H](C(=O)O3)[C@]45O)O2)O[C@H](/C(C)=C/C(C)C)[C@H]1C` (some centres not stated), for which the red/green cell ratio (normalised) in experiment [1] was 1.32 (inactive). In addition, the normalised cell number in experiment [1] (setting [26]) came out at 1; in experiment [1] (setting [27]), 1.32.
On to `NCCCCNCCCN`, for which the figures for the inhibition in experiment [2] and in experiment [12] were 7.23% and -2% (inactive), respectively. This compound also yielded a score in [3] of 1. Also, in experiment [4], the rescue above control is -7.17. The cytochrome c release ratio in experiment [5] was 1.12. The inhibition of aggregation in experiment [6] is 57.8%. Further, in experiment [7], the normalised LDH release stood at 0.936. Besides, the glutamate uptake change in experiment [8] is -3.1%. Further, the inclusion score in experiment [9] came out at 2. The aggregation suppression score in experiment [10] is 0.846. In addition, in [11], the period change is 0.115 h (inactive). Besides, the fluorescence ratio (interference) in [13] is 1 (inactive). In addition, the red/green cell ratio (normalised) in experiment [1] is 0.89 (inactive). Moreover, the normalised cell number in [1] (setting [26]) is 0.98; in experiment [1] (setting [27]), 0.87. For the same compound, in experiment [14], the remaining activity is 101% (inactive). Further, the compound was called inactive in [15], in experiment [16], in experiment [17], in [18], in experiment [19] and in experiment [20]. In addition, in [23], the outcome was inactive. For the same compound, the IC50 in [21] was 1.18 nM (active). Also, the fold change is 0.943 (inactive) and 0.936 (inactive) in [22] (stronger effect = lower value, cell number ratio, induced over uninduced); 1.92 and 0.604 in experiment [22] (measured here: relative caspase fold change +Dox/-Dox). The cell count in experiment [22] (measured here: total cells with miR-34 induction, stronger effect = lower value) is 9580 and 9960; in experiment [22] (measured here: total cells without miR-34 induction), 10200 and 10600. The luciferase signal in experiment [24] was 48 AU (inactive). For the same compound, in experiment [25], the z-score is -0.635 (inactive) and -0.08 (inactive).
